This is an account of results in ChEMBL document CHEMBL5606460, “ASAP - DENV-2 NS2B-NS3 protease fluorescence single point” (2024).

This assay concerns the target Genome polyprotein (dengue virus type 2) (UniProt P29990).
[1] abbreviates: Thailand/16681/1984, Concentration 25.0 uM, Number of replicates 1.0.

The campaign covered roughly 2,000 compounds. About 110 (5.5%) showed an effect of 50% or more. For the sample, strong results were picked, then their nearest neighbours and some compounds at random.

The term inhibition denotes the drop in the measured response relative to a control, in per cent.

`C[C@H](NC(=O)C1CCN(c2ccc(C=O)cc2)CC1)c1ccc(S(C)(=O)=O)cc1`: under setting [1], the inhibition came to 12.5%.
For `CCN(C(=O)C1CCN(c2ccc(C=O)cc2)CC1)[C@H]1CCOC(C)(C)C1`, the inhibition under setting [1] was 13%.
For the compound `NCc1cccc(NC(=O)[C@@H](Cc2cccc(O)c2)NC(=O)OCc2ccccc2)c1`, the inhibition was -3.63% (Thailand/16681/1984, Concentration 49.5 uM, Number of replicates 2.0, Standard deviation 2.8573642237031027 %); -3.65% (Thailand/16681/1984, Concentration 99.01 uM, Number of replicates 2.0, Standard deviation 1.9175045904819328 %); -2.84% (Thailand/16681/1984, Concentration 198.0 uM, Number of replicates 2.0, Standard deviation 1.9524208099559948 %).
In the case of `COc1cc(C(=O)N(C)C)nc(N2CCNCC2)n1`, the inhibition was -3.23% (Thailand/16681/1984, Concentration 49.5 uM, Number of replicates 2.0, Standard deviation 4.026406870890022 %); -4.25% (Thailand/16681/1984, Concentration 99.01 uM, Number of replicates 2.0, Standard deviation 2.6098419358385048 %); -2.7% (Thailand/16681/1984, Concentration 198.0 uM, Number of replicates 2.0, Standard deviation 2.250930669275132 %).
On to `CCCC[C@@H](NC(=O)OC(C)(C)C)C(=O)N[C@@H](C(=O)NCc1ccc(CN)cc1)c1ccc(OCc2ccccc2)cc1`, for which the inhibition (Thailand/16681/1984, Concentration 49.5 uM, Number of replicates 2.0, Standard deviation 1.8529777654117539 %) came out at 94%; the inhibition (Thailand/16681/1984, Concentration 99.01 uM, Number of replicates 2.0, Standard deviation 0.005880328304239935 %) amounted to 100%; the inhibition (Thailand/16681/1984, Concentration 198.0 uM, Number of replicates 2.0, Standard deviation 0.014706215557209234 %) worked out at 99.9%.
On to `CC(C)(C)OC(=O)N[C@H](C(=O)Nc1cccc(CN)c1)c1ccc(OCc2ccccc2)cc1`, for which the inhibition by setting is: (Thailand/16681/1984, Concentration 49.5 uM, Number of replicates 2.0, Standard deviation 1.7551947166429631 %) -1.9%; (Thailand/16681/1984, Concentration 99.01 uM, Number of replicates 2.0, Standard deviation 0.05489981052071439 %) 3.23%; (Thailand/16681/1984, Concentration 198.0 uM, Number of replicates 2.0, Standard deviation 0.6374768156986698 %) 15%.
For the compound `CCCC[C@H](NC(=O)OC(C)(C)C)C(=O)N[C@H](C(=O)NCc1ccc(C(N)=O)cc1)c1ccc(OCc2ccccc2)cc1`, the inhibition reads like this: (Thailand/16681/1984, Concentration 49.5 uM, Number of replicates 2.0, Standard deviation 0.5441055304446053 %) -3.24%; (Thailand/16681/1984, Concentration 99.01 uM, Number of replicates 2.0, Standard deviation 1.2410372194636528 %) 12.6%; (Thailand/16681/1984, Concentration 198.0 uM, Number of replicates 2.0, Standard deviation 0.08996362825826161 %) 97.6%.
As for `CC(C)(C)OC(=O)N[C@H](C(=O)Nc1cccc(C(N)=O)c1)c1ccc(OCc2ccccc2)cc1`, the inhibition reads like this: (Thailand/16681/1984, Concentration 49.5 uM, Number of replicates 2.0, Standard deviation 1.188000805409302 %) 2.72%; (Thailand/16681/1984, Concentration 99.01 uM, Number of replicates 2.0, Standard deviation 0.11203913598390365 %) 5.59%; (Thailand/16681/1984, Concentration 198.0 uM, Number of replicates 2.0, Standard deviation 0.9108004769909699 %) 7.47%.
In the case of `CC(C)(C)OC(=O)N[C@H](C(=O)Nc1ccc(CN)cc1)c1ccc(OCc2ccccc2)cc1`, the inhibition by setting is: (Thailand/16681/1984, Concentration 49.5 uM, Number of replicates 2.0, Standard deviation 0.7638001086987946 %) -1.42%; (Thailand/16681/1984, Concentration 99.01 uM, Number of replicates 2.0, Standard deviation 0.5692523211680847 %) 0.423%; (Thailand/16681/1984, Concentration 198.0 uM, Number of replicates 2.0, Standard deviation 0.3400589812244498 %) 5.26%.
Consider `Cc1cnccc1NC(=O)c1ccc2c(c1)COCC2`, for which the inhibition is -1.99% (Thailand/16681/1984, Concentration 49.5 uM, Number of replicates 2.0, Standard deviation 2.5121871293930202 %); -1.68% (Thailand/16681/1984, Concentration 99.01 uM, Number of replicates 2.0, Standard deviation 1.8322256055090813 %); -1.51% (Thailand/16681/1984, Concentration 198.0 uM, Number of replicates 2.0, Standard deviation 3.8354075529759903 %).
On to `NCc1cccc(NC(=O)C2(NC(=O)OCc3ccccc3)CC(F)(F)C2)c1`, for which the inhibition is -2.94% (Thailand/16681/1984, Concentration 49.5 uM, Number of replicates 2.0, Standard deviation 2.2677200349668407 %); -2.06% (Thailand/16681/1984, Concentration 99.01 uM, Number of replicates 2.0, Standard deviation 0.8839411333719474 %); -2.25% (Thailand/16681/1984, Concentration 198.0 uM, Number of replicates 2.0, Standard deviation 0.8051076448684426 %).
`Cc1cc(CO)c2cccc(Cc3ccccc3NC(=O)CN3CCOCC3)c2n1`: the inhibition is, setting by setting: (Thailand/16681/1984, Concentration 49.95 uM, Number of replicates 2.0, Standard deviation 1.5612707024702146 %) -2%; (Thailand/16681/1984, Concentration 99.9 uM, Number of replicates 2.0, Standard deviation 0.4618038620708361 %) 3.39%.
Take `COc1cc(Cc2cnc(N)c(C(F)F)c2)nc(N2CCNCC2)n1`: the inhibition is, setting by setting: (Thailand/16681/1984, Concentration 49.5 uM, Number of replicates 2.0, Standard deviation 0.44655669171298956 %) 1.19%; (Thailand/16681/1984, Concentration 99.01 uM, Number of replicates 2.0, Standard deviation 0.9500169394185984 %) 3.1%; (Thailand/16681/1984, Concentration 198.0 uM, Number of replicates 2.0, Standard deviation 0.4205436146652173 %) 6.14%.
With `CCCOc1ccc([C@H](C)NC(=O)C2CCN(c3ccc(C=O)cc3)CC2)cc1`, under setting [1], the inhibition came to 7.26%.
The same measure, in the same setting: next, `COc1ccc(C[C@H]2c3cc(OC)c(OC)cc3CCN2C(=O)C2CCN(c3ccc(C=O)cc3)CC2)cc1OC`: 15.8%.
For the compound `CCn1c(=O)c(N2CC[C@@H](CO)C2)nc2ccccc21`, the inhibition runs as follows: (Thailand/16681/1984, Concentration 49.5 uM, Number of replicates 2.0, Standard deviation 0.8446781408235627 %) 16.3%; (Thailand/16681/1984, Concentration 99.01 uM, Number of replicates 2.0, Standard deviation 1.6946189057395897 %) 33.2%; (Thailand/16681/1984, Concentration 198.0 uM, Number of replicates 2.0, Standard deviation 1.3775046688444705 %) 53.9%.
As for `CCn1ccnc(N2CC[C@@H](CO)C2)c1=O`, the inhibition is 8.04% (Thailand/16681/1984, Concentration 49.5 uM, Number of replicates 2.0, Standard deviation 0.40547257598729775 %); 15.5% (Thailand/16681/1984, Concentration 99.01 uM, Number of replicates 2.0, Standard deviation 0.38043701079703857 %); 28.5% (Thailand/16681/1984, Concentration 198.0 uM, Number of replicates 2.0, Standard deviation 0.16218916526483432 %).
As for `O=c1c(N2CC[C@H](CO)C2)nccn1C1CC1`, the inhibition is 8.46% (Thailand/16681/1984, Concentration 49.5 uM, Number of replicates 2.0, Standard deviation 2.4482264734756005 %); 18% (Thailand/16681/1984, Concentration 99.01 uM, Number of replicates 2.0, Standard deviation 2.8900822321462307 %); 33.2% (Thailand/16681/1984, Concentration 198.0 uM, Number of replicates 2.0, Standard deviation 2.1394185374850085 %).
Take `C[C@H](NC(=O)C1CCN(c2ccc(C=O)cc2)CC1)C12CC3CC(CC(C3)C1)C2`: the inhibition under setting [1] came to 15%.
The same measure, in the same setting: next, `CN(C(=O)C1CCN(c2ccc(C=O)cc2)CC1)[C@H]1CCN(Cc2ccccc2)C1`: 13.8%.
For `Cc1nnc([C@H](C)n2cc(C3CCNCC3)c(C)n2)o1`, the inhibition is, setting by setting: (Thailand/16681/1984, Concentration 49.5 uM, Number of replicates 2.0, Standard deviation 23.401160981224884 %) 6.09%; (Thailand/16681/1984, Concentration 99.01 uM, Number of replicates 2.0, Standard deviation 17.471832455878243 %) 11.7%; (Thailand/16681/1984, Concentration 198.0 uM, Number of replicates 2.0, Standard deviation 4.4669335919131345 %) -3.53%.
